Screens deposited in PubChem by National Center for Advancing Translational Sciences (NCATS).
USP1-UAF1 inh = Inhibitors of USP1/UAF1: Primary Screen; AID 743255, 2014; Potency, µM (doses to about 57.1 µM), hits mostly inhibitors; recombinant USP1/UAF1, Ub-Rhodamine cleavage fluorescence; 390,000 compounds, 0.23% hits; Ubiquitin carboxyl-terminal hydrolase 1 (Homo sapiens), O94782; note: nearly all actives have a fitted effect of over 60% in size
Target sequence (O94782 whole entry, looked up): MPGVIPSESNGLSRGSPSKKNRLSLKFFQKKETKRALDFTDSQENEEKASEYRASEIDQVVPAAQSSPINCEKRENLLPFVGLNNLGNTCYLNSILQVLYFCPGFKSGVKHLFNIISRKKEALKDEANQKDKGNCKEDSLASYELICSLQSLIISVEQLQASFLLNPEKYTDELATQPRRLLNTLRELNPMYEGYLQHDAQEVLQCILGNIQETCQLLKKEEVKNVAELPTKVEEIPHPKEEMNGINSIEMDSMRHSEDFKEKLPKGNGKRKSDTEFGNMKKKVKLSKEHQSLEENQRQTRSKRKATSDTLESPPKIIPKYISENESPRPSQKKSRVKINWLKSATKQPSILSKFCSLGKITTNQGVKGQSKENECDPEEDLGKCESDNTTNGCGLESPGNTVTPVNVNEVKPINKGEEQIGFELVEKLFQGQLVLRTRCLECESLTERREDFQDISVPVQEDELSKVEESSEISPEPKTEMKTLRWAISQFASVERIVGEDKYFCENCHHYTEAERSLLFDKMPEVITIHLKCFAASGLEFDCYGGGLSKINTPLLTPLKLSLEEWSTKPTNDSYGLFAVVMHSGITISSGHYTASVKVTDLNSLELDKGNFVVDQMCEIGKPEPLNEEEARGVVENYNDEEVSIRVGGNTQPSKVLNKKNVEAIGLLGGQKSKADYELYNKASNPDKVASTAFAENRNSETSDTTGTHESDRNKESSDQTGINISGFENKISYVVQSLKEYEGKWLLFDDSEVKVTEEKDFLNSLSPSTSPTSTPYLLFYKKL
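1 nM enzyme complex + cpd, 15 min RT; start with Ub-Rho 150nM final; kinetic fluorescence ex 480/em 540, 6 reads q60 s. Buffer 50mM HEPES pH 7.8, 0.5mM EDTA, 0.1 mg/ml BSA, 1mM TCEP, 0.01% Tween-20.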
ATXN viability = Viability Counterscreen for Primary qHTS for Inhibitors of ATXN expression | AID 651635, 2014 | Potency, µM (titrated, usually from 56.7 µM), hits mostly cytotoxic | 400,000 compounds, 0.49% hits | S2 cells (HEK-293 line with an ATXN2-luciferase reporter) viability, CellTiter-Fluor protease fluorescence, 24 h; note: nearly all actives have a fitted effect of over 40% in size
ATXN2 expr inh = Primary qHTS for Inhibitors of ATXN expression | HEK-293 ATXN2-luciferase reporter, luminescence, 24 h | Potency, µM (series often up to 57 µM), actives largely listed as inhibitors | 360,000 compounds, 0.72% hits | AID 1745845, 2022; note: nearly all actives have a fitted effect of over 55% in size
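qHTS (up to 57 uM final) was run with 24 h compound exposure of reporter cells at 37 °C. Each well was multiplexed: SteadyGlo luminescence measured ATXN2-luciferase expression after a fluorogenic Gly-Phe-AFC viability readout (25 uM final).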
USP2a inh = qHTS Assay for Inhibitors of Ubiquitin-specific Protease USP2a Using CHOP2 as the Reporter. 330,000 compounds, 0.01% hits. Potency, µM (series often up to 38.3 µM), hits mostly inhibitors. Ubiquitin carboxyl-terminal hydrolase 2 (Homo sapiens), O75604. USP2 core, Ub-CHOP2 coupled fluorogenic reporter, 485/531
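USP2 core (10nM final) preincubated 30min RT with compound in 20mM Tris-HCl pH 8.0, 2mM CaCl2, 2mM beta-mercaptoethanol, 0.05% CHAPS; 25nM Ub-CHOP2 plus 25nM reporter substrate added, fluorescence (Ex485/Em531) read after 60min.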
IL1B secr inh = qHTS for Inhibitors of Inflammasome Signaling: IL-1-beta AlphaLISA Primary Screen. AID 743279, 2014. 360,000 compounds, 4.7% hits. activity change, % at 57.5 µM. THP-1 LPS/ATP IL-1B secretion, AlphaLISA, 16 h; stronger effect = lower value; in the data active = activity change below about -50%; inconclusive = mostly about -30% to -49%
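Secreted IL-1B measured by AlphaLISA bead assay after 16 h compound exposure of THP-1 cells; compounds (final up to 57.5 uM) added 1 h before LPS (250 ng/mL) and ATP (1.25 mM) stimulation; lower signal means less secretion.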
Numbers stand for hits; - = inactive; ? = inconclusive; . = no result given; [ ] = another dose, or the depositor's remark. Only some compounds are listed: those with a hit (about 4.8% of all), similar ones and a draw of the others. Unless noted, calls come from the whole dose curve; as a rule, active = well fitted curve in the direction sought with a large enough effect; inconclusive = small, poorly fitted or top-dose-only effect, or another doubt; inactive = no such curve, though single readings can be large; an effect the other way counts as inactive or inconclusive.

SMILES	USP1-UAF1 inh	ATXN viability	ATXN2 expr inh	USP2a inh	IL1B secr inh
O=C(N/N=C/C(Br)=C/c1ccccc1)c1cc(-c2ccco2)[nH]n1	-	-	-	-	-68
FC(F)Sc1ccc(NC(=S)NCC2CCCCC2)cc1	-	?	?	-	-92.0
Cc1nn(-c2ccccc2)c(Cl)c1/C=C1\SC(=S)N(CCCCCC(=O)O)C1=O	?	-	.	-	-
CCOC(=O)N1CCN(C(=O)c2[nH]c(C(F)(F)F)nc2-c2ccccc2)CC1	.	-	-	.	-
O=C(/C=C/c1cn(CC(O)CN2CCCCC2)c2ccccc12)c1cccs1 (stereo not given)	-	-	-	-	-68
N#Cc1c2ccc(O)cc2n2ccccc12	-	.	-	-	-52
Cc1ccc2nc3sc(C(=O)N4CCOCC4)c(N)c3cc2c1	-	-	2.51µM	-	-
CCc1nc2ccc(C(=O)Nc3cc(-c4ccccc4)ccc3OC)cn2c1N(C)C(=O)c1cccc(OC)c1	.	-	-	.	-76
O=C(Cn1nnc(-c2ccccc2Cl)n1)Nc1ccc(Br)cc1	-	.	.	.	.
Cn1cnnc1Sc1cc(N2CCN(S(=O)(=O)c3ccccc3)CC2)ccc1[N+](=O)[O-]	-	-	-	-	-
COC(=O)c1ccc2c(c1)C(NC(C)=O)CCc1cc(OC)c(OC)c(OC)c1-2 (stereo not given)	-	?	-	.	-72.6
COc1cc(C)c(CN2CCC3(CCC(CNC(=O)c4ccnn4C)O3)CC2)cc1C (stereo not given)	.	-	.	.	.
Cc1sc(NC(=O)CSC2=NCCS2)nc1-c1ccccc1	-	-	-	-	-97
Cc1ccc(-c2nc(NCCCO)c3ccccc3n2)cc1	-	-	-	-	?
O=C(NCc1ccc(Cl)cc1)C1CCCCN1S(=O)(=O)c1ccccc1 (stereo not given)	-	-	-	-	-
Cc1ccc(C(=O)/C=C/c2ccc3c(c2)OCO3)o1	-	-	-	-	-50
Cc1cc(C)cc(NC(=O)Nc2ccccc2N2CCCCC2)c1	-	.	-	-	-74
Cc1c(NC(=O)C(C)OC(=O)[C@@H](NC(=O)c2ccccc2)C(C)C)c(=O)n(-c2ccccc2)n1C (stereo not given in full)	-	-	-	-	-
COc1ccc(/C=N/n2cnc3c([nH]c4ccc(Br)cc43)c2=O)cc1CN1CCOCC1	-	-	-	-	-88
NNC(=O)Nc1cccc(C(F)(F)F)c1	-	-	-	-	-
CC(=O)n1cc([C@@H]2C=C(C(=O)N3CCN(Cc4ccc5c(c4)OCO5)CC3)O[C@H](OCCCCO)C2)c2ccccc21	-	?	-	-	-52
CCOC(=O)c1ccc2ncc(C(=O)OCC)c(Nc3ccc(N4CCOCC4)cc3)c2c1	-	?	22.4µM	-	-
O=C(c1cnn(-c2nccc(-c3ccccc3C(F)(F)F)n2)c1C1CC1)N1CCN(CCO)CC1	.	-	.	.	.
CCc1ccc2oc(C(=O)Nc3sc4c(c3C(=O)NC)CCCC4)cc(=O)c2c1	-	-	-	.	.
O=S(=O)(c1cccc2cnccc12)N1CCNCC1	-	-	-	-	-50.9
SMILES	USP1-UAF1 inh	ATXN viability	ATXN2 expr inh	USP2a inh	IL1B secr inh
O=C(CS(=O)(=O)c1cccc2nsnc12)Nc1ccccc1Cl	-	-	-	.	.
Nc1ccccc1Nc1cc(-c2ccccc2)[nH]n1	-	-	-	-	-94
Cc1ccc(C(=O)Nc2ccc(NC(=O)c3ccco3)c(C)c2)cc1	-	-	-	-	-59
O=C(C[C@H]1CC[C@H]2[C@@H](COC[C@H](O)CN2Cc2ccccc2)O1)NCCCN1CCOCC1	.	.	.	.	-
O=C(c1ccc(Cl)c(Cl)c1)N1CCC(=O)N(C(COCc2ccc(Cl)cc2)Cc2ccccc2)CC1 (stereo not given)	-	?	?	-	-73
O=C(CSc1ncn(-c2ccccc2)n1)c1cccs1	-	-	-	-	-52
O=C1/C(=C\c2cccc(O)c2O)SC(=S)N1Cc1ccccc1	-	.	?	-	-98
OCCCc1ccccc1	.	-	-	.	.
Cc1ccc(-c2cc(-c3ccccc3)nc(N/N=C/c3cccnc3)n2)cc1	-	-	-	.	-
O=C(Nc1ccc(N2CCCCC2)cc1)c1ccc([N+](=O)[O-])o1	-	?	-	-	-99
CCOc1ccccc1NC(=O)Cn1ncc2c([nH]c3ccccc32)c1=O	-	-	-	.	.
Nc1ncc(S(=O)(=O)c2ccc([N+](=O)[O-])cc2)s1	-	-	-	.	-
CC1(C)CC(=O)c2c(O)cc(OCC(=O)N3CCN(c4ccc(F)cc4)CC3)cc2O1	-	-	-	-	-55
CO[C@@]12[C@@H]3N[C@@H]3CN1C1=C(C(=O)C(N)=C(C)C1=O)[C@@H]2COC(N)=O	-	?	1.3µM	.	-
COc1ccc2c(c1OC)C(=O)NC(C)=C(C(=O)OC(C)(C)C)C2O (stereo not given)	-	-	-	-	-63.1
CCOC(=O)/C=C/C(=O)Nc1ccccc1C(=O)NC1CCCCC1	-	-	-	-	-51
COc1cc(OC)c2c(-c3ccccc3)cc(=O)oc2c1C(CCN1CCCCC1)c1ccc(N(C)C)cc1 (stereo not given)	-	22µM	?	-	-
COC(=O)c1cccc(-n2sc3ccccc3c2=O)c1	-	?	-	-	-101
CCN(CC)S(=O)(=O)c1cc(NC(=O)CN2C(=O)NC(C)(c3ccccc3)C2=O)ccc1C (stereo not given)	-	-	-	-	-
CN(Cc1ccc(F)cc1)C(=O)c1cccc(OCc2ccccc2)c1	-	-	-	-	-54
O=C(c1sccc1Br)N1CCN(Cc2ccc3c(c2)OCO3)CC1	-	-	-	-	-71
COc1ccc(/C=C/C(=O)N2CCc3c(cnc(C)c3CNC(=O)c3ccsc3)C2)cc1OC	.	-	.	.	.
CCc1cccc2sc(N3CCN(C(=O)c4ccc([N+](=O)[O-])o4)CC3)nc12	-	.	?	-	-102.9
CCN(CC)C(=O)c1c(NC(=O)c2ccccc2F)sc2c1CCC(C(C)(C)C)C2 (stereo not given)	-	?	-	.	.
O=C(Nc1ccccc1)N1CCc2c([nH]c3ccccc23)C1C(F)(F)F (stereo not given)	-	-	-	-	-93
Fc1ccc(Nc2nc(SCc3cccc(Cl)c3)nc3ccccc23)cc1	-	.	.	.	.
COc1cc(CNCc2ccccn2)ccc1OCc1c(Cl)cccc1Cl	-	-	-	-	?
COc1ccc(C)cc1NC(=O)CO/N=C(\N)CC(=O)NC1CCCCC1	-	-	-	-	-
